Measurements taken from the supplement of paper PMC6555819.

Assays:
Test in all cases: PBM binding z-score (relative to random genomic background probes); higher = stronger binding; sequences stand for … in GC…GCGATTGACAGCGTAGAATGAAGG
[1] = system: FXR:RXRa (NR concentration 270 nM, RXRa partner concentration 90 nM)
Outline: (§1)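 Antibodies against each partner of ligand-free nuclear receptor dimers (one per run) detected binding on custom Agilent 4×180K protein-binding microarrays after 1 h incubation. The double-stranded probes had 34-nt variable regions carrying direct-repeat seeds, single-nucleotide variants, half-site ablations and random human genomic background sequences. Binding z-scores, from regression-normalized fluorescence, use the random background probes as reference.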

[2] = system: LXRa:RXRa (NR concentration 270 nM, RXRa partner concentration 90 nM)
Outline: as §1

[3] = system: LXRa homodimer (NR concentration 270 nM)
Outline: as §1

[4] = system: LXRb:RXRa (NR concentration 270 nM, RXRa partner concentration 90 nM)
Outline: as §1

[5] = system: LXRb homodimer (NR concentration 270 nM)
Outline: as §1

[6] = system: PPARa:RXRa (NR concentration 270 nM, RXRa partner concentration 90 nM)
Outline: as §1

[7] = system: PPARg:RXRa 270nM:90nM, anti-RXR (NR concentration 270 nM, RXRa partner concentration 90 nM)
Outline: as §1

[8] = system: PPARg:RXRa 30nM:10nM, anti-RXR (NR concentration 30 nM, RXRa partner concentration 10 nM)
Outline: as §1

[9] = system: PPARg:RXRa 90nM:30nM, anti-RXR (NR concentration 90 nM, RXRa partner concentration 30 nM)
Outline: as §1

[10] = system: PPARg:RXRa (NR concentration 180 nM, RXRa partner concentration 90 nM)
Outline: as §1

| Sequence | PBM binding z-score [1] | PBM binding z-score [2] | PBM binding z-score [3] | PBM binding z-score [4] | PBM binding z-score [5] | PBM binding z-score [6] | PBM binding z-score [7] | PBM binding z-score [8] | PBM binding z-score [9] | PBM binding z-score [10] |
| --- | --- | --- | --- | --- | --- | --- | --- | --- | --- | --- |
| TCTTGTAGATCAAAGCTTAAGAAAGCCGAAGCCT | -0.314 | 0.0464 | -0.571 | -0.365 | -0.532 | 0.317 | 1.5 | 2.55 | 2.08 | – |
| GCTTACGGGTCAAAGGTTATAACATGAATAGAAT | 7.52 | 5.95 | 0.829 | 5.89 | 1.05 | – | 9.66 | 8.65 | 10.4 | 11.2 |
| AGTCAAAGTTCAGCACGAGGTAACGTAAAGCACG | 4.45 | 4.19 | 1.47 | 2.23 | 0.567 | – | 5.1 | 2.2 | 4.2 | 4.88 |
| ATACGTAGGTTATCGGGTCATTCAGTTTGCGCAT | 3.01 | 3.2 | 1.41 | 2.88 | 1.18 | 3.58 | 3.39 | 0.883 | 2.46 | – |
| GGAACGGGGGCATTCGAGTTGATAGCATGGCGAT | 3.01 | 4.03 | 0.603 | 4.98 | 6.54 | 3.99 | 4.08 | 1.54 | 3.65 | – |
| ACTCGGAGGGCAAAGGTCAGAGCTACGCCAGTGA | 5.79 | 5.11 | 1.08 | 4.14 | -0.447 | 6.1 | 8.48 | 8.91 | 9.51 | – |
| TCTGCTAGGTCAACGATGGTCAGCGAATCTGCTA | 3.19 | 2.8 | -0.293 | 1.24 | -0.382 | – | 3.03 | 1.79 | 2.4 | 2.51 |
| ACTTACGGGTCAACGAAGTTATAGCACGCGTATA | 6.23 | 4.01 | 0.164 | 3.62 | 0.73 | 5.47 | 4.81 | 1.85 | 3.63 | – |
| ACTTACGGGTCAAGGAGGTTATAGCACGCGTATA | 6.35 | 4.93 | 1.1 | 4.17 | 0.922 | 5.72 | 5.1 | 2.1 | 3.84 | – |
| GCTTACGGGTCAAAGGTTATGGCATGAATAGAAT | 6.72 | 5.85 | 0.622 | 5.65 | 0.792 | 6.79 | 9.38 | 9.74 | 10.5 | – |
| TTACCAAGGTGAAGGTCGTGGATCCCTCTGTAGA | 1.6 | 1.33 | 0.0601 | 1.45 | -0.935 | 3.03 | 4.71 | 2.78 | 4.4 | – |
| CCGACTGGGGCAAAGGTTACGATACTCAGTACGA | 1.82 | 1.6 | -0.076 | 2 | -1.04 | 5.62 | 9.56 | 9.53 | 11.7 | – |
| CAATCTAGGTCAAAGGTCAAAGTCGAGCCAACCA | 8.46 | 7.47 | 6.51 | 7.41 | 3.28 | – | 11.2 | 12.9 | 13.1 | 14 |
| CCTTACGGGTCGCTGACAGGTTATAGCATTTGGA | 0.72 | 1.23 | -0.237 | 0.781 | -0.428 | 1.71 | 0.371 | -0.323 | -0.0613 | – |
| CAAACTAGGTCAAAGGTCAAAATCGAGCCAACCA | 8.54 | 7.06 | 4.95 | 7.22 | 3.3 | – | 11.8 | 13.7 | 14.5 | 13.4 |
| ATATGTAGGTCAGGGTCATTCAGAAAGTAGGGAA | 5.82 | 4.89 | 1.68 | 5.11 | 2.07 | 6.06 | 7.66 | 6.11 | 7.76 | – |
| CCAGACAGGTGAAAGGTAACTCCGTCTGGTACGC | 0.568 | 0.648 | -0.506 | 0.857 | -0.698 | 3.32 | 5.65 | 3.94 | 5.52 | – |
| CTAACTAGGTCACCGGAAGGTCAAAGTCCGCATG | 6.39 | 6.17 | 5.51 | 5.57 | 1.15 | 6.52 | 8.19 | 6.41 | 7.67 | – |
| CATACACGGTCAGCTAGGCCAGAGTAGGGACGGC | 0.00236 | 0.294 | -0.0294 | -0.523 | 0.421 | -0.409 | -0.257 | -0.34 | -0.382 | – |
| CGAACTAGGTCAAAGGCCAGTGAAAGGCGACGTA | 4.37 | 2.92 | -0.479 | 1.81 | -0.821 | 5.83 | 9.43 | 9.62 | 10.3 | – |
| TCTAGTTGGTCACGGAGGTCACACGCGACGGGTA | 3.47 | 3.74 | 2.9 | 3.14 | 0.904 | 3.95 | 4.08 | 3.3 | 3.9 | – |
| CGAACTATGTCAAGGACAGTGAATCTCCGCACGC | 0.0723 | -0.232 | -0.234 | -0.456 | -0.269 | – | 0.74 | -0.213 | 0.259 | 0.856 |
| CGAACTAGGTCAAAGGACACTGAAAGGCGACGTA | 4.53 | 2.6 | 0.187 | 2.15 | -0.198 | 5.49 | 8.98 | 10.1 | 10.8 | – |
| CAAACTAGGTCACGAAAGGTCAAAATCGAATGAC | 7.3 | 8.11 | 7.47 | 7.37 | 2.57 | 6.41 | 8.29 | 6.67 | 8.42 | – |
| TCTAGTAGGTCACGGAGGTCACACACGACGGGTA | 7.27 | 6.42 | 5.23 | 5.56 | 1.44 | 6.41 | 8.31 | 6.89 | 8.04 | – |
| CCTACTGGGCCAAGCTCATTGATCAGTCAAAGCA | -0.645 | -0.823 | -0.557 | -0.699 | -1.01 | 0.0972 | 0.223 | -0.794 | -0.165 | – |
